Drawing on PubChem BioAssay, this text covers inhibition and superoxide response (% of plate) for 40 molecules.

A number with no mark means an inactive call.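 Rule for the calls, unless noted: active = superoxide response below 65% of plate, a cut near 3 SD across the whole screen; inactive = the rest.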

Chain of Integrin beta-1 (Homo sapiens) + Integrin alpha-4 (Homo sapiens) (P05556 whole entry, looked up): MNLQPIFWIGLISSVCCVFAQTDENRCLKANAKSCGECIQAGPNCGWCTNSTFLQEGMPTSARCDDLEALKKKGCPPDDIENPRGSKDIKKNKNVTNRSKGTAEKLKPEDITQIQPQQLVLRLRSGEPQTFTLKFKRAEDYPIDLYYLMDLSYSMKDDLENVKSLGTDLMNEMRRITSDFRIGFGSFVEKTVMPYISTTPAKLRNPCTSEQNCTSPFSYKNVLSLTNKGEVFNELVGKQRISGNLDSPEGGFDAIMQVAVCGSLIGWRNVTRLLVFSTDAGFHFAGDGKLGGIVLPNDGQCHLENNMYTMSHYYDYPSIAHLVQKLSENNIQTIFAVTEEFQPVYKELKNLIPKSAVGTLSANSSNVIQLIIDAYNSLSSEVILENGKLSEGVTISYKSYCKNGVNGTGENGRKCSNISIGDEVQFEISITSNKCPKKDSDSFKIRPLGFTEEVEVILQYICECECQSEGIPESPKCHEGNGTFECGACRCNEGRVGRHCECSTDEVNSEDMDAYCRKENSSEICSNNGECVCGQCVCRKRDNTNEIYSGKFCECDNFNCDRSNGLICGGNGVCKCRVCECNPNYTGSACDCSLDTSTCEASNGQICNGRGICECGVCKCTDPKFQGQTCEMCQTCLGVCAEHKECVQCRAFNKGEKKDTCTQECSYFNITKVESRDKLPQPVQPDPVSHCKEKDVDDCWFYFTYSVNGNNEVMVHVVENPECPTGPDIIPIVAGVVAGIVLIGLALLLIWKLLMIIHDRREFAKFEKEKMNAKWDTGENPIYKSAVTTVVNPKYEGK
Chain of Integrin beta-1 (Homo sapiens) + Integrin alpha-4 (Homo sapiens) (P13612 whole entry, looked up): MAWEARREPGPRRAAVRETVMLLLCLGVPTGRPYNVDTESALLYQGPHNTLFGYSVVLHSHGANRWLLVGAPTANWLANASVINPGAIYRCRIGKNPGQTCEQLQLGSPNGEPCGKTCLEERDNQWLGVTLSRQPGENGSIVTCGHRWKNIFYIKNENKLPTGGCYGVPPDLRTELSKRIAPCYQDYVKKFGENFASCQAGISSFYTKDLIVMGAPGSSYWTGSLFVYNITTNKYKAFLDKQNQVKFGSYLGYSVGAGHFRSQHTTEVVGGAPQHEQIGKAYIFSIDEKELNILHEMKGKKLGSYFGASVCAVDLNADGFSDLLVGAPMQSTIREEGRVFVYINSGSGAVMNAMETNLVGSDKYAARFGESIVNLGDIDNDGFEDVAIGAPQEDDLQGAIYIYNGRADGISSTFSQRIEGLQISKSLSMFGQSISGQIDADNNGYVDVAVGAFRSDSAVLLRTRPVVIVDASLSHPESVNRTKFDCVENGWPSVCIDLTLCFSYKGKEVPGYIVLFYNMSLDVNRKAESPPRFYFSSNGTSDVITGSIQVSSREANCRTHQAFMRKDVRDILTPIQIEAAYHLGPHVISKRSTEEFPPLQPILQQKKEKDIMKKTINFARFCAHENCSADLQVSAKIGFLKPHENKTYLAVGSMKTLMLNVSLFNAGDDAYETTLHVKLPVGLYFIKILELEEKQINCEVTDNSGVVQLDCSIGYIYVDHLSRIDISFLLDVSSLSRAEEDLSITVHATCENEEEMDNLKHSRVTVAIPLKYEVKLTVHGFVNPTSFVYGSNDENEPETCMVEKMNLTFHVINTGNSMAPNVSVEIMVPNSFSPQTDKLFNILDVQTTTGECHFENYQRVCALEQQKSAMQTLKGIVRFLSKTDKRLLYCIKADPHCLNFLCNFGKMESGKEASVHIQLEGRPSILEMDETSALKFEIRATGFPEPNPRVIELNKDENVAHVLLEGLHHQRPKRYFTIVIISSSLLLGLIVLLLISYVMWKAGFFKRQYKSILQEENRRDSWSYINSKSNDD

The first assay concerns the target Integrin beta-1 (Homo sapiens) + Integrin alpha-4 (Homo sapiens) (UniProt P13612+P05556). The assay can be described thus: inhibition of HUTS-21 binding to VLA-4, pilot screen, VLA-4 allosteric modulator project, U937 cells, HUTS-21 mAb, flow cytometry, validation set (AID 2674;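 active = inhibition above 50%, about 3 SD of the validation set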;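 note: antibody binding induced by the VLA-4 ligand LDV present at three times its Kd; 0% = LDV ligand with antibody and no compound and 100% = antibody without LDV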). As to conditions: HUTS-21 LIBS mAb binding, at 6.7 µM, hits give high values, binding induced by LDV ligand. (Flow cytometry measures light scatter and fluorescence of single cells or particles in a stream.)
As usually defined, the inhibition is the relative decrease from the control value, in per cent. As to `CCC(C)NCCOc1ccc(C(C)(C)c2ccccc2)cc1` (stereo not given), the inhibition was -5.64%.
Consider `O=C(NCc1ccc(N2CCCC2=O)cc1)c1ccc(F)cc1`, for which the inhibition is 17.6%.
Take `CC1(C)O[C@@H]2C[C@H]3[C@@H]4C[C@H](F)C5=CC(=O)CC[C@]5(C)[C@H]4[C@@H](O)C[C@]3(C)[C@]2(C(=O)CO)O1`: the inhibition is -2.43%.
`N/C(=N\OC(=O)CCCOc1ccc(Cl)cc1Cl)c1ccncc1`: the inhibition was 4.27%.
Turning to `COCCCN1C(=O)/C(=C\c2cccs2)C(C(=O)OC)=C1C`, the inhibition was 6.4%.
For `Cc1ccc2nc(C)c3c(c2c1)OC(C(C)(Cl)Br)C3` (stereo not given), the inhibition is 6.4%.
Regarding `CC12COC3(C(=O)Nc4ccc(F)cc4)CC1CCC32C` (stereo not given), the inhibition is 8.4%.
As to `Cc1ccnc(NS(=O)(=O)c2ccc(N)cc2)n1`, the inhibition was 19%.
As for `CC1(C)CC(=O)c2cnc(NC(=O)C3CCCC3)nc2C1`, the inhibition was 4.73%.
The same measure, in the same setting: the figure for `COc1ccc(CCN2CNc3c(c(=O)n(C)c(=O)n3C)C2)cc1OC` is -1.97%; for `O=C(O)CCCc1ccccc1` it is -4.6%; for `CCCNCC(O)COc1ccccc1C(=O)CCc1ccccc1` (stereo not given) it is 21.3%.
As for `COc1ccc(C(=O)O)cc1F`, the inhibition is -1.09%.
Still for that read-out and setting: the figure for `COc1cc(C)nc(-n2nc(C)cc2OC)n1` is -12.9%; for `CCCCCCC(=O)N(O)C1CC(=O)N(Cc2ccccc2)C1=O` (stereo not given) it is -0.45%; for `CC(=O)N1CCN(c2ccc(NC(=O)/C=C/c3ccccc3)cc2)CC1` it is 2.93%.
Take `Cc1ccc(Nc2ncccc2C(=O)O)cc1C`: the inhibition was 8.4%.
As for `CCCCCCCC(=O)OCC(O)CO` (stereo not given), the inhibition was 0.58%.
Turning to `CSCCC(NC(C)=O)C(=O)Oc1ccc2c3c(c(=O)oc2c1)CCCC3` (stereo not given), the inhibition is 3.7%.
In the case of `CC(C)CN1CCN(Cc2ccc(C#CC(C)(C)O)cc2)CC1CCO` (stereo not given), the inhibition is -8.09%.
Take `Cc1nc(C2CC(=O)OC23CCCCC3)cs1` (stereo not given): the inhibition is -0.43%.
On to `CO[C@H]1C=CO[C@@]2(C)Oc3c(C)c(O)c4c(O)c(c(C=NN5CCN(C)CC5)c(O)c4c3C2=O)NC(=O)C(C)=CC=C[C@H](C)[C@H](O)[C@@H](C)[C@@H](O)[C@@H](C)[C@H](OC(C)=O)[C@@H]1C`, for which the inhibition is -46.9%.
Regarding `COc1cccc(-n2cc(CNCc3c(C(=O)N(C)C)nc4ccc(Cl)cn34)cn2)c1`, the inhibition was -4.6%.
Consider `S=C(c1ccc2c(c1)OCO2)N1CCCCC1`, for which the inhibition is -9.13%.
Consider `CC(C)Oc1ccc2c(=O)c(-c3ccccc3)coc2c1`, for which the inhibition is -7.12%.
With `CCn1cc(CN2N=C(C)CC2c2ccccc2)c(C)n1` (stereo not given), the inhibition was -7.25%.
On to `CCCCOc1ccc(C(=O)CCN2CCCCC2)cc1`, for which the inhibition is -9.13%.
In the case of `NCCCC(N)(C(=O)O)C(F)F` (stereo not given), the inhibition is 5.61%.
Turning to `C[N+](C)(C)CCOP(=O)([O-])OC[C@H](O)CO`, the inhibition was -3.77%.
With `O=C(O)C1CCN(C(=O)COc2ccc3c4c(c(=O)oc3c2)CCC4)CC1`, the inhibition was 6.55%.
On the same count and under the same terms, the figure for `COc1ccc(OC)c(S(=O)(=O)N2CCCc3ccccc32)c1` is 15%; for `COc1ccc2[nH]c(=O)c3c(c2c1)OC(C)(C)C=C3` it is -3.16%; for `CCN1CCN(C(=S)c2ccc(OC)cc2)CC1` it is -4.52%.
On to `C=CCOc1ccc(C(=O)CC)cc1OC`, for which the inhibition is 8.29%.
For `CCc1cccc2c3c([nH]c12)C(CC)(CC(=O)O)OCC3` (stereo not given), the inhibition is -4.6%.
For the molecule `COc1ccc(OC(C)C(=O)Nc2ccccc2F)cc1` (stereo not given), the inhibition is 25.7%.
`CCCC(=O)Nc1ccccc1NC(C)=O`: the inhibition was -9.13%.
With `O=C(O)CCCCCCNC(=O)c1cncc(O)c1`, the inhibition is 13.4%.
Turning to `COc1ccc(Br)cc1C(=O)Nc1ccc(C(=O)O)cc1`, the inhibition was -0.45%.
Same read-out and setting: as for `CC[N+]1(CC)CC2=Cc3ccccc3CC2C1` (stereo not given), the figure is 13.2%.

System in a further assay: not listed separately
Description: superoxide lowering in aged yeast cells, pilot screen, validation compound set (AID 2706).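 Note: yeast exposed to compound for one week at 30 degrees C before staining; 100% = mean of all compound wells on the same plate.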 As to conditions: S. cerevisiae aging, superoxide DHE fluorescence; at 10 µM; hits give low values.
As to `CCC(C)NCCOc1ccc(C(C)(C)c2ccccc2)cc1` (stereo not given), the superoxide response (% of plate) was 97.5%.
On to `O=C(NCc1ccc(N2CCCC2=O)cc1)c1ccc(F)cc1`, for which the superoxide response (% of plate) is 101%.
Consider `CC1(C)O[C@@H]2C[C@H]3[C@@H]4C[C@H](F)C5=CC(=O)CC[C@]5(C)[C@H]4[C@@H](O)C[C@]3(C)[C@]2(C(=O)CO)O1`, for which the superoxide response (% of plate) was 88.9%.
With `N/C(=N\OC(=O)CCCOc1ccc(Cl)cc1Cl)c1ccncc1`, the superoxide response (% of plate) was 103%.
On the same count and under the same terms, as for `COCCCN1C(=O)/C(=C\c2cccs2)C(C(=O)OC)=C1C`, the figure is 113%; as for `Cc1ccc2nc(C)c3c(c2c1)OC(C(C)(Cl)Br)C3` (stereo not given), 94.8%.
Consider `CC12COC3(C(=O)Nc4ccc(F)cc4)CC1CCC32C` (stereo not given), for which the superoxide response (% of plate) was 99.2%.
In the case of `Cc1ccnc(NS(=O)(=O)c2ccc(N)cc2)n1`, the superoxide response (% of plate) is 92.2%.
Take `CC1(C)CC(=O)c2cnc(NC(=O)C3CCCC3)nc2C1`: the superoxide response (% of plate) is 95.1%.
Still for that read-out and setting: as for `COc1ccc(CCN2CNc3c(c(=O)n(C)c(=O)n3C)C2)cc1OC`, the figure is 93.5%; as for `O=C(O)CCCc1ccccc1`, 107%.
On to `CCCNCC(O)COc1ccccc1C(=O)CCc1ccccc1` (stereo not given), for which the superoxide response (% of plate) was 98.6%.
As for `COc1ccc(C(=O)O)cc1F`, the superoxide response (% of plate) was 105%.
Turning to `COc1cc(C)nc(-n2nc(C)cc2OC)n1`, the superoxide response (% of plate) was 88.7%.
As for `CCCCCCC(=O)N(O)C1CC(=O)N(Cc2ccccc2)C1=O` (stereo not given), the superoxide response (% of plate) was 103%.
As for `CC(=O)N1CCN(c2ccc(NC(=O)/C=C/c3ccccc3)cc2)CC1`, the superoxide response (% of plate) is 76%.
Regarding `Cc1ccc(Nc2ncccc2C(=O)O)cc1C`, the superoxide response (% of plate) is 114%.
For `CCCCCCCC(=O)OCC(O)CO` (stereo not given), the superoxide response (% of plate) was 110%.
Take `CSCCC(NC(C)=O)C(=O)Oc1ccc2c3c(c(=O)oc2c1)CCCC3` (stereo not given): the superoxide response (% of plate) was 102%.
Regarding `CC(C)CN1CCN(Cc2ccc(C#CC(C)(C)O)cc2)CC1CCO` (stereo not given), the superoxide response (% of plate) was 92.7%.
`Cc1nc(C2CC(=O)OC23CCCCC3)cs1` (stereo not given): the superoxide response (% of plate) is 104%.
Take `CO[C@H]1C=CO[C@@]2(C)Oc3c(C)c(O)c4c(O)c(c(C=NN5CCN(C)CC5)c(O)c4c3C2=O)NC(=O)C(C)=CC=C[C@H](C)[C@H](O)[C@@H](C)[C@@H](O)[C@@H](C)[C@H](OC(C)=O)[C@@H]1C`: the superoxide response (% of plate) is 105%.
Still for that read-out and setting: the figure for `COc1cccc(-n2cc(CNCc3c(C(=O)N(C)C)nc4ccc(Cl)cn34)cn2)c1` is 106%.
With `S=C(c1ccc2c(c1)OCO2)N1CCCCC1`, the superoxide response (% of plate) is 91%.
For `CC(C)Oc1ccc2c(=O)c(-c3ccccc3)coc2c1`, the superoxide response (% of plate) was 94.6%.
For the molecule `CCn1cc(CN2N=C(C)CC2c2ccccc2)c(C)n1` (stereo not given), the superoxide response (% of plate) is 106%.
For `CCCCOc1ccc(C(=O)CCN2CCCCC2)cc1`, the superoxide response (% of plate) is 83.9%.
As for `NCCCC(N)(C(=O)O)C(F)F` (stereo not given), the superoxide response (% of plate) is 105%.
With `C[N+](C)(C)CCOP(=O)([O-])OC[C@H](O)CO`, the superoxide response (% of plate) was 94.8%.
For the molecule `O=C(O)C1CCN(C(=O)COc2ccc3c4c(c(=O)oc3c2)CCC4)CC1`, the superoxide response (% of plate) is 105%.
`COc1ccc(OC)c(S(=O)(=O)N2CCCc3ccccc32)c1`: the superoxide response (% of plate) was 97.2%.
As for `COc1ccc2[nH]c(=O)c3c(c2c1)OC(C)(C)C=C3`, the superoxide response (% of plate) is 99.1%.
Take `CCN1CCN(C(=S)c2ccc(OC)cc2)CC1`: the superoxide response (% of plate) was 106%.
On to `C=CCOc1ccc(C(=O)CC)cc1OC`, for which the superoxide response (% of plate) is 103%.
As to `CCc1cccc2c3c([nH]c12)C(CC)(CC(=O)O)OCC3` (stereo not given), the superoxide response (% of plate) is 107%.
Same read-out and setting: the figure for `COc1ccc(OC(C)C(=O)Nc2ccccc2F)cc1` (stereo not given) is 90.6%; for `CCCC(=O)Nc1ccccc1NC(C)=O` it is 111%.
On to `O=C(O)CCCCCCNC(=O)c1cncc(O)c1`, for which the superoxide response (% of plate) is 112%.
Take `COc1ccc(Br)cc1C(=O)Nc1ccc(C(=O)O)cc1`: the superoxide response (% of plate) is 97.6%.
For the molecule `CC[N+]1(CC)CC2=Cc3ccccc3CC2C1` (stereo not given), the superoxide response (% of plate) is 90.8%.
